Screening data: PubChem, National Center for Advancing Translational Sciences (NCATS)
This is a sample that favours compounds with a hit; in the whole collection about 18% have one here.
IL1B secr inh = qHTS for Inhibitors of Inflammasome Signaling: IL-1-beta AlphaLISA Primary Screen. activity change, % at 57.5 µM. hit rate 4.7% among 360,000. THP-1 LPS/ATP IL-1B secretion, AlphaLISA, 16 h; active compounds read low; in the data active = activity change below about -50%; inconclusive = mostly about -30% to -49%
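THP-1 cells pretreated 1 hr with compounds (up to 57.5 uM final), then stimulated with LPS (250 ng/mL final) plus ATP (1.25 mM final); secreted IL-1B measured by AlphaLISA after 16 hr, decreased signal indicating inhibition.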
LDHA inh = qHTS assay for inhibitors of human lactate dehydrogenase; hit rate 0.15% among 480,000; AID 1347041, 2019; activity change, % (values are at about 110 or 230 µM); purified LDHA, NADH/diaphorase-resazurin fluorescence; active compounds read low; in the data active = activity change below about -30%; inconclusive = mostly about -25% to -30%;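 note: plate controls were DMSO wells for no effect and wells without enzyme for full effect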
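Remaining NADH was detected by diaphorase (0.133 mg/mL) converting 37 µM resazurin to fluorescent resorufin, read at 0 and 20 minutes. The preceding 5-minute room-temperature reaction used 2 nM LDHA, 0.2 mM sodium pyruvate and 0.06 mM NADH at pH 7.4.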
Gal4-VP16 FLuc = VP16 counterscreen qHTS for inhibitors of ROR gamma transcriptional activity | Drosophila S2 Gal4-VP16 UAS-luciferase, luminescence, 20 h | Potency, µM (titrated, usually from 53.6 µM), inactives show at the highest dose activity, negative = inhibition, hits mostly inhibitors | hit rate 3.5% among 310,000 | AID 2546, 2010;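 note: Gal4-VP16 expression switched on by copper sulfate through the metallothionein promoter; potency is the fitted concentration of half-maximal effect; nearly all actives have a fitted effect of over 50% in size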
TDP1 cell CPT = qHTS for Inhibitors of human tyrosyl-DNA phosphodiesterase 1 (TDP1): qHTS in cells in presence of CPT | chicken DT40 Tdp1-/-;hTDP1 cells + 20 nM CPT, ATP luminescence, 48 h | Potency, µM (highest dose often 46.2 µM), without a hit: at the top dose activity change, negative = growth inhibition, most hits filed as inhibitors | hit rate 12% among 420,000; note: potency is the fitted concentration of half-maximal effect; nearly all actives have a fitted effect of over 55% in size
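Chicken DT40 Tdp1-/- cells stably complemented with human TDP1 were seeded at 400 cells/well in medium containing 20 nM camptothecin, exposed to pin-transferred compounds, and grown at 37 °C for at least 48 hr. Viability was read as ATP luminescence.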
DT40 TDP1 no CPT = qHTS for Inhibitors of human tyrosyl-DNA phosphodiesterase 1 (TDP1): qHTS in cells in absence of CPT; DT40 Tdp1-/- hTDP1 cells, no CPT, ATP luminescence, 48 h; Potency, µM (doses to about 46.2 µM), inactives show at the highest dose activity change, negative = growth inhibition, most hits filed as inhibitors; hit rate 15% among 420,000; note: potency is the fitted concentration of half-maximal effect; nearly all actives have a fitted effect of over 55% in size
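Readout: luminescence from CellTiter-Glo after 30 min in the dark at RT. Cells: DT40 Tdp1-/- with stable hTDP1, 400/well. Exposure: compounds alone, ≥48 hr, 37 °C.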
RORgamma inh = qHTS for inhibitors of ROR gamma transcriptional activity. Drosophila S2 Gal4-RORgamma UAS-luciferase reporter, 20 h. hit rate 5.4% among 310,000. Potency, µM (titrated, usually from 53.6 µM), for inactives: at the highest dose activity change, negative = inhibition, actives largely listed as inhibitors. AID 2551, 2010; note: potency is the fitted concentration of half-maximal effect; nearly all actives have a fitted effect of over 60% in size
Target sequence (P51450 whole entry, looked up, the tested form may be a part): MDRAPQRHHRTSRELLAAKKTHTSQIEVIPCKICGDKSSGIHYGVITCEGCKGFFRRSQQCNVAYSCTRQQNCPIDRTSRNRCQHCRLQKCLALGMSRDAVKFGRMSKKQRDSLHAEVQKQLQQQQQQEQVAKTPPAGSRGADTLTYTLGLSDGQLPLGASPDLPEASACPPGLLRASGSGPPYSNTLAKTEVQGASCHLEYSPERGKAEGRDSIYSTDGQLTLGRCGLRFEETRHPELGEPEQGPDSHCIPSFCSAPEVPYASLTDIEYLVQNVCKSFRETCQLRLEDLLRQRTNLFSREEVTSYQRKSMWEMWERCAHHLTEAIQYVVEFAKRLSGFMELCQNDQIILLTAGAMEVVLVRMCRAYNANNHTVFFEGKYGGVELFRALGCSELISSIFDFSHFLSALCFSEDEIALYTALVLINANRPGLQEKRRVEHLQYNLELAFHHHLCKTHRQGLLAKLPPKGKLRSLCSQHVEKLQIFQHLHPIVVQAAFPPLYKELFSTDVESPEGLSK
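Luminescence from a UAS-regulated Photinus luciferase reporter in stably transfected Drosophila Schneider cells is measured; decreased signal marks ROR gamma inhibition. Fusion expression is induced by 700 uM copper sulfate for 20 hr.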
* marks the source's active call; other numbers are inactive results; ? = inconclusive; nt = no result given; [ ] = another dose, or the depositor's remark. Unless noted, calls come from the whole dose curve; as a rule, active = well fitted curve in the direction sought with a large enough effect; inconclusive = small, poorly fitted or top-dose-only effect, or another doubt; inactive = no such curve, though single readings can be large; an effect the other way counts as inactive or inconclusive. Unless noted, % is set by controls: 0 for no effect and ±100 for the full control effect.

SMILES	IL1B secr inh	LDHA inh	Gal4-VP16 FLuc	TDP1 cell CPT	DT40 TDP1 no CPT	RORgamma inh
Cc1ccc(C(=O)C(OC(=O)c2sccc2C)c2ccc(C)cc2)cc1 (configuration not stated)	nt	-23.1	nt	nt	nt	nt
CC(C)/C(=N\NC(=O)Nc1ccccc1)c1ccccc1	12.7	-4.2	8.1%	-1.1%	-18.6%	35.7%
CC1CC(C)(C)NC(=S)N1CC(=O)N1CCN(Cc2ccccc2)CC1 (configuration not stated)	16.5	-0.9	5.2%	1.4%	4.6%	-18.6%
Cc1sc(NC(=O)Cc2ccc3c(c2)OCO3)nc1-c1ccc2c(c1)CCN2C(=O)c1cccc(F)c1	5.0	-9.2	-1.1%	11.6µM*	9.2µM*	9.3%
COc1cccc(NC(=O)N2CCCC2)c1	1.9	-2.4	-17.0%	0.2%	10.0%	7.8%
S=c1[nH]nc(Cc2noc3ccccc23)n1-c1ccccc1	-19.3	-8.0	-5.6%	?	?	10µM*
Cc1cc(C)c(Cn2cnc3ccccc32)c(C)c1	?	-2.4	-56.4%	-25.1%	-19.0%	5.62µM*
Cc1ccc(-n2ncc(C(=O)NCc3cccs3)c2C2CCN(C(=O)OC(C)(C)C)CC2)cc1	nt	-1.9	nt	23.1µM*	?	nt
CCn1c(=O)c2c(n3cnnc13)-c1ccccc1CC21CCCCC1	3.1	-7.1	-3.5%	13µM*	?	27.2%[10 µM]
COC(=O)c1ccc(CSc2nnc(CS(=O)Cc3ccc(Br)cc3)n2-c2ccccc2)cc1 (configuration not stated)	-11.0	0.5	-10.6%	7.31µM*	13µM*	?
COc1ccc(-c2ccc(CN3C(C)C(=O)N(Cc4cn(CC5CCCCC5)nn4)CCS3(=O)=O)cc2)cc1 (configuration not stated)	4.8	0.9	nt	14.6µM*	10.3µM*	nt
CC(=O)c1c(C)[nH]c(C(=O)NOCc2ccccc2)c1C	nt	5.1	nt	nt	nt	nt
Cc1[nH]cnc1C(=O)N/N=C/c1ccc([N+](=O)[O-])s1	16.9	-6.3	?	11.6µM*	10.3µM*	-30.3%
Cc1nn(Cc2cccc(C(=O)NC34CC5CC(CC(C5)C3)C4)c2)c(C)c1Br	-25.2	2.6	3.1%	?	?	?
CCOC(=O)N1CCN(C(=O)CSc2nnc(-c3ccc(C)c(C)c3)o2)CC1	-11.1	-3.6	-4.7%	?	14.6µM*	-11.4%
C/C(=N\O)c1cccc(-n2cccc2)c1	nt	-0.4	nt	nt	nt	nt
CS(=O)(=O)c1nc(S(=O)(=O)c2ccc(Cl)cc2)c(N2CCN(CCO)CC2)s1	-68.2*	-4.2	-0.8%	?	6.2%	-27.1%
O=C(Nc1ccccc1)NC1CCS(=O)(=O)C1 (configuration not stated)	46.1	-8.3	15.2%	-2.1%	1.7%	-20.6%
C[C@H]1CN([C@@H](C)CO)S(=O)(=O)c2ccc(C3=CCCC3)cc2O[C@@H]1CN(C)C(=O)C1CCCCC1	-50.6*	-1.2	nt	-94.2%	-110.5%	nt
CCCCn1nc(C(=O)N2CCC(C(=O)N3CCc4ccccc4C3)CC2)c2ccccc2c1=O	nt	-5.5	nt	nt	nt	nt
CCCCOCCCNC(=O)CCSc1ccccc1	nt	0.3	nt	nt	nt	nt
CCC(=O)C1CCCN(C(=O)CCc2nnc(C3(c4ccc(Cl)cc4)CCC3)o2)C1 (configuration not stated)	0.7	-6.2	-2.8%	23.1µM*	?	35.8%
CCOC(=O)c1c(NC(=O)C2=C(C)NC(=S)NC2c2ccccc2C(F)(F)F)sc(C)c1C (configuration not stated)	-14.4	1.4	3.55µM*	?	?	?
Cc1cccc(C)c1Nc1c(-c2ccsc2)nc2ncccn12	4.3	-2.7	-27.9%	14.6µM*	?	?
CC(C)n1ncc2cc(C(=O)Nc3ccc(OCC(F)(F)F)cc3)cnc21	nt	-23.5	nt	nt	nt	nt
SMILES	IL1B secr inh	LDHA inh	Gal4-VP16 FLuc	TDP1 cell CPT	DT40 TDP1 no CPT	RORgamma inh
CCNC(=S)N1CCN=C1Nc1nc(C)cc(C)n1	-7.9	-11.1	9.2%	18.9%	22.9%	17.8µM*
O=C(Nc1ccccc1SC1CCCC1)c1ccccn1	nt	2.8	nt	nt	nt	nt
COc1ccc(NC(=O)c2c(NC(=O)c3ccc(Br)cc3)sc3c2CCCC3)cc1	nt	2.1	nt	?	20.6µM*	nt
CCCCNC(=O)C1C(c2ccc(OC)cc2)=Nc2ccccc2N1C(=O)c1ccncc1 (configuration not stated)	-8.0	2.6	nt	23.1µM*	20.6µM*	nt
COC(=O)CSc1ncnc2c1sc1nc3c(cc12)COC(C)(C)C3	-8.4	5.1	-24.3%	-18.2%	?	-24.5%
Cc1ccc(-c2cn3c(n2)sc2cc(C(=O)NCCC4=CCCCC4)ccc23)c(C)c1	nt	-10.6	nt	16.4µM*	16.4µM*	nt
CCOc1ccccc1/C=C1\Oc2cc(OS(C)(=O)=O)ccc2C1=O	nt	5.6	nt	nt	nt	nt
Clc1ccc(Cl)c(NCc2nnc3n2CCCCC3)c1	nt	-8.3	nt	nt	nt	nt
Cc1ccc(N(Cc2nc3nc(C)cc(=O)n3[nH]2)C(=O)c2ccccc2Cl)cc1	nt	0.9	nt	nt	nt	nt
COc1ccc(CCNC(=O)c2cc(-c3ccccc3)c(N3CCOCC3)s2)cc1OC	-11.3	0.0	nt	20.6µM*	16.4µM*	nt
O=C(c1ccccc1)N1N=C(c2ccc(F)cc2)CC1(O)C(F)(F)F (configuration not stated)	-3.8	-2.1	?	-16.8%	?	?
O=C(COC(=O)CCC1CCCC1)Nc1cccc(S(=O)(=O)N2CCOCC2)c1	-87.4*	4.4	nt	-20.4%	-27.5%	nt
C=C1CC[C@H](O)C/C1=C/C=C1\CCC[C@]2(C)[C@@H]([C@H](C)CC[C@@H](O)C(C)(C)O)CC[C@@H]12	nt	nt	?	nt	nt	-30.7%
COc1ccc(-c2noc(CN(C(=O)c3ccc(C)cc3C)C(C)C)n2)cc1	nt	-1.9	nt	23.1µM*	14.6µM*	nt
Cc1cccc(NC(=O)Cc2nn(C)c(=O)c3ccccc23)c1C	nt	2.5	nt	nt	nt	nt
Cc1cc(NC(=O)CCN2CCN(C/C=C/c3ccccc3)CC2)ccc1Br	-81.6*	-0.8	-12.5%	?	?	20.4%
C=CCSc1nc(-c2ccc(OC)cc2)c(C#N)c(=O)n1CC=C	-101.8*	-1.9	-8.5%	16.4µM*	25.9µM*	18.7%
COc1ccc(-c2cn3nc(N4CCC(C(=O)Nc5ccccc5OC)CC4)sc3n2)cc1	nt	-3.8	nt	?	?	nt
